IL1B secr inh: inflammasome signaling inhibition, IL-1 beta readout; THP-1 LPS/ATP IL-1B secretion, AlphaLISA, 16 h; hits give low values; activity change, % at 57.5 µM; AID 743279; 4.7% of 360,000 active; in the data active = activity change below about -50%; inconclusive = mostly about -30% to -49%
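THP-1 cells pretreated 1 hr with compounds (up to 57.5 uM final), then stimulated with LPS (250 ng/mL final) plus ATP (1.25 mM final); secreted IL-1B measured by AlphaLISA after 16 hr, decreased signal indicating inhibition.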
TDP1 cell noCPT: qHTS for Inhibitors of human tyrosyl-DNA phosphodiesterase 1 (TDP1): qHTS in cells in absence of CPT; DT40 Tdp1-/- hTDP1 cells, no CPT, ATP luminescence, 48 h; Potency, µM (titrated, usually from 46.2 µM), inactives show at the top dose activity change, negative = growth inhibition, usual class: inhibitors; 15% of 420,000 active; AID 686978, 2013; also: potency is read from the fitted curve at half-maximal effect; nearly all actives have a fitted effect of over 55% in size
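Seeded 400 DT40-hTDP1 cells/well (vehicle DMSO, no 20 nM CPT); pinned compounds; ≥48 hr at 37 °C; CellTiter-Glo luminescence as viability measure.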
DT40 TDP1 CPT: DT40-hTDP1 cell growth loss with CPT | chicken DT40 Tdp1-/-;hTDP1 cells + 20 nM CPT, ATP luminescence, 48 h | Potency, µM (doses to about 46.2 µM), without a hit: top-dose activity change, negative = growth inhibition, most hits filed as inhibitors | 12% of 420,000 active; also: potency is read from the fitted curve at half-maximal effect; nearly all actives have a fitted effect of over 55% in size
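Cell growth measured by CellTiter-Glo luminescence after a minimum 48 h, 37 C compound exposure with 20 nM CPT in Tdp1-knockout DT40 cells stably expressing hTDP1, seeded 400/well; qHTS titration format.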
TDP1 block: TDP1 (human) enzyme inhibition; Q9NUW8; recombinant TDP1, AlphaScreen DNA substrate cleavage; Potency, µM (top dose mostly 130 µM), for the others: at the highest dose activity change, negative = inhibition, most hits filed as inhibitors; 0.28% of 350,000 active; AID 485290; also: potency is read from the fitted curve at half-maximal effect; nearly all actives have a fitted effect of over 40% in size
Target sequence (Q9NUW8 whole entry, looked up): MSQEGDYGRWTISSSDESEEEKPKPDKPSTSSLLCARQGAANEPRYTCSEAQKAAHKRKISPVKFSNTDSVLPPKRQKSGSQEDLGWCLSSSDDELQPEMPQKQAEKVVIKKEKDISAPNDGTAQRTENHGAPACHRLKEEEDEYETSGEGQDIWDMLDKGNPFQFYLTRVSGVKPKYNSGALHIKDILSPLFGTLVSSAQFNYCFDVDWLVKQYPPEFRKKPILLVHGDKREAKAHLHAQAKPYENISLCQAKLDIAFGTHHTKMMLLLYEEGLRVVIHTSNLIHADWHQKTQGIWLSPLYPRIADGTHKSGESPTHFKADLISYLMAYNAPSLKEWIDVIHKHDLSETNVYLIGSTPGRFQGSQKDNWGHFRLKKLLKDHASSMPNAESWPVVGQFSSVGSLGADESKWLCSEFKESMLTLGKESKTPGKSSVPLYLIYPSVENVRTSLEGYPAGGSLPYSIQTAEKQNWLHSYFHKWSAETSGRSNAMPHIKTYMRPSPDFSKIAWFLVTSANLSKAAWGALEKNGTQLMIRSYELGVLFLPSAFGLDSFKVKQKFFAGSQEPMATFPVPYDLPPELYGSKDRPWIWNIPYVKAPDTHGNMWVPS
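Signal: AlphaScreen proximity between streptavidin donor and anti-FITC acceptor beads on intact substrate. Reaction: Tdp1 1 nM, substrate 15 nM final, 5 min RT after 15 min compound preincubation.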
Six1-Eya2 inh: inhibitors of human Six1/Eya2 interaction | activity change, % (no concentration beside the values) | Q15475+O00167 | AID 651725 | 0.56% of 360,000 active | AlphaScreen GST-Six1/His-Eya2 binding, biochemical; hits give low values; in the data active = activity change below about -65%; inconclusive = mostly about -30% to -63%
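Homogeneous AlphaScreen proximity assay pairing GST-Six1 with His-tagged Eya2 (added as 5X mix: 250 nM and 500 nM) in 50 mM Tris pH 8.0, 300 mM NaCl, 1 mM TCEP. Glutathione donor and nickel acceptor beads; 1 h, 37 °C, dark.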
CtBP-E1A blk: blocks the CtBP interaction with E1A; AlphaScreen GST-E1A/His-CtBP binding, 1536-well; hits give low values; activity change, % (concentration not given with the values); 0.49% of 340,000 active; AID 651724; in the data active = activity change below about -65%; inconclusive = mostly about -30% to -63%
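GST-E1A and His-tagged CtBP (125 nM each as 5X stock) were preincubated with pin-transferred compound for 2 h at 37 °C in the dark, then glutathione donor and nickel acceptor beads were added for 1 h before AlphaScreen reading.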
Active calls of the source: *; ? = inconclusive; · = no result shown; [ ] = dose if it differs, or a comment. Shown are actives, neighbours in structure and some others; about 18% of the full set was active somewhere. Unless noted, calls follow the shape of the dose curve; as a rule, active = well fitted curve in the direction sought with a large enough effect; inconclusive = small, poorly fitted or top-dose-only effect, or another doubt; inactive = no such curve, though single readings can be large; an effect the other way counts as inactive or inconclusive. % is scaled to controls: 0 for no effect and ±100 for the full control effect.

SMILES	IL1B secr inh	TDP1 cell noCPT	DT40 TDP1 CPT	TDP1 block	Six1-Eya2 inh	CtBP-E1A blk
CCOC(=O)C1=C(C)NC(C)=C(C(=O)OCC)C1c1cc2ccc(C)cc2[nH]c1=O	51	?	23µM*	-2%	-9	1
OCC(O)C1OC(Oc2ccccc2)C(O)C(O)C1O (stereo not drawn)	-19	10%	-18%	·	5	7
CCOC(=O)N1CCC(NC(=O)c2cc(C(=O)Nc3cccc(C(F)(F)F)c3)ccc2CO)CC1	23	3.3µM*	5.2µM*	6%	2	·
Cc1ccc(CN2CCC(CNC(=O)Nc3ccccc3F)CC2)cc1	-53*	?	1%	2%	1	-2
COc1ccc(NC(=O)CN(c2ccccc2OC)S(=O)(=O)c2cccs2)cc1Cl	-6	15µM*	?	0%	-4	-14
COc1ccc(C(C)NC(=O)CCc2ccccc2)cc1 (stereo not drawn)	9	19%	10%	·	-3	8
CCCCn1c(C2CC(=O)N(c3ccc(OCC)cc3)C2)nc2ccccc21 (stereo not drawn)	·	?	21µM*	-2%	·	·
CCOc1ccccc1NC(=O)[C@@H](NC(=O)c1cccc(S(=O)(=O)N2CCOCC2)c1)C(C)C	22	-10%	-5%	-1%	3	2
S=C(NCc1ccccc1)Nc1ccc2ccccc2c1	-76*	2%	10%	5%	-1	-2
CC(C)[C@H](NC(=O)c1cccc(S(=O)(=O)N2CCOCC2)c1)C(=O)Nc1nc2ccccc2s1	-54*	?	?	5%	-6	-1
COc1cc(NC(=O)c2cnc(NCc3ccccc3)nc2C)cc(OC)c1OC	36	?	?	·	4	2
COc1ccc(S(=O)(=O)NCC(c2cccnc2)N2CCN(c3ccc(F)cc3)CC2)cc1C (stereo not drawn)	?	16µM*	15µM*	2%[56.1 µM]	-13	-12
CN(C)c1ccc(O)c2c1CC1CC3[C@@H](N(C)C)C(=O)C(C(N)=O)=C(O)[C@]3(O)C(=O)C1=C2O (stereo partly drawn)	-8	3.7µM*	8.2µM*	·	?	-24
O=C(O)CCCC(=O)Nc1ccc(OCc2nc3ccccc3s2)cc1	22	?	10%	·	-1	-13
CN(C)c1ccc(CCc2ccc(N)cc2)cc1	-5	-22%	11%	·	0	?
O=c1[nH]c(N/N=C/c2ccccc2Br)nnc1-c1ccccc1	-8	23µM*	15µM*	5%	-6	0
Cc1ccc(CNC(=O)COC(=O)c2cc(=O)[nH]c3ccccc23)cc1	6	22%	4%	0%	-1	-1
Cc1ccc2nc(/C(C#N)=C/c3ccc(-c4cccc([N+](=O)[O-])c4)o3)[nH]c2c1	0	?	?	3%	17	0
CCc1ccc(/C=C/C(=O)c2c(C)cc(C)[nH]c2=O)cc1	-120*	16µM*	16µM*	0%	-1	0
Cc1ccc2oc(C(=O)NCC(c3ccco3)N3CCCC3)c(C)c2c1 (stereo not drawn)	-22	?	29µM*	5%	-14	-23
N#Cc1cccc(C(=O)C(=O)N2CCN(C(=O)OCc3ccccc3)CC2)c1	-7	23µM*	?	·	1	11
CC(=NC1CCCC1)c1c(C)[nH]n(-c2nc3ccccc3s2)c1=O	-17	?	?	5%	-4	-7
COc1cc(C(=O)NC(=S)Nc2nccs2)cc(OC)c1OC	-29	21µM*	?	5%	-14	-22

Source: PubChem BioAssay (National Center for Advancing Translational Sciences (NCATS))
